NS1 inh: qHTS Assay for Inhibitors of Influenza NS1 Protein Function | Potency, µM (series often up to 46.1 µM) | actives 0.4% (n = 270,000) | AID 2326, 2010; calls by dose curve; also: actives are rising curves; nearly all actives have a fitted effect of over 50% in size
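OD600 was taken as the measure of yeast growth restored by compound in an NS1-expressing S. cerevisiae strain. Cells had been washed out of glucose medium and diluted 1:100 into galactose -URA medium, pH 6.0.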
Cruzain Triton: qHTS Assay for Promiscuous and Specific Inhibitors of Cruzain (with detergent); actives 0.43% (n = 200,000); purified cruzain, Z-FR-AMC fluorescence, 0.01% Triton; AID 1478, 2009; Potency, µM, usual class: inhibitors; Cruzipain (Trypanosoma cruzi), P25779; also: nearly all actives have a fitted effect of over 40% in size
Target sequence (P25779 123-467 limits assumed): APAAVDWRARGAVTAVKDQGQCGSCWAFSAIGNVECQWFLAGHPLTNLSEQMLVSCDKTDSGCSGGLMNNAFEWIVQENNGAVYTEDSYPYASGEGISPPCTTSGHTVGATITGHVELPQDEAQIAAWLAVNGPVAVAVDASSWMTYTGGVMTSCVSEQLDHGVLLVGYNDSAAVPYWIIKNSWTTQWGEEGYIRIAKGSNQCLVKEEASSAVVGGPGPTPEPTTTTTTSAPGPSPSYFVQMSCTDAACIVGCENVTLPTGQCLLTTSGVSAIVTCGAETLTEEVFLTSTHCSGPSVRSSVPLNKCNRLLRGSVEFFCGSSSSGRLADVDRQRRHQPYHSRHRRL
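Purified cruzain (1.5 nM final) was preincubated with compounds for 15 min at room temperature in 100 mM sodium acetate pH 5.5, 5 mM DTT, 0.01% Triton X-100. Reaction started with 2 uM Z-FR-AMC; AMC fluorescence change over 60 s gave activity.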
Cruzain noTriton: qHTS Assay for Promiscuous and Specific Inhibitors of Cruzain (without detergent) | actives 2.3% (n = 200,000) | Cruzipain (Trypanosoma cruzi), P25779 | Potency, µM, actives largely listed as inhibitors | purified cruzain, Z-FR-AMC fluorescence, no detergent; also: nearly all actives have a fitted effect of over 40% in size
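Detergent-free condition (0.00005% Triton X-100) in acetate buffer pH 5.5 with DTT. 1.5 nM enzyme and compound were pre-mixed 15 min, then 2 uM Z-FR-AMC substrate added; reaction progress from fluorescence change between first and third reads (60 s).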
Numbers stand for hits; . = inactive; ? = inconclusive; / = no result given. The entries come from a sample that favours hits as a whole. Unless noted, calls follow the shape of the dose curve; as a rule, active = well fitted curve in the direction sought with a large enough effect; inconclusive = small, poorly fitted or top-dose-only effect, or another doubt; inactive = no such curve, though single readings can be large; an effect the other way counts as inactive or inconclusive.

SMILES	NS1 inh	Cruzain Triton	Cruzain noTriton
O=C(NC1CCS(=O)(=O)C1)c1c(NC(=O)C2COc3ccccc3O2)sc2c1CCCC2 (stereo not given)	.	.	.
Cn1cc(S(=O)(=O)N2CCCCCC2)cc1C(=O)NCc1ccc(Cl)cc1	/	.	.
O=C(Nc1ccc(O)c(-c2nc3ccccc3o2)c1)C1(c2ccc(Br)cc2)CCCC1	.	.	5.01µM
CCOC(=O)c1c(NC(=O)CSc2c[nH]c3ccccc23)sc2c1CCC2	.	.	32µM
O=C(Cn1nnc2c(sc3nc4c(c(-c5ccccc5)c32)CCC4)c1=O)c1ccccc1	.	.	25.1µM
CCCCCC(O)/C=C/C=C\CCCCCCCC(=O)O (stereo not given)	/	.	.
COc1ccc(-c2c3c(nc4sc5c(=O)[nH]c(C)nc5c24)CCC3)cc1	.	.	.
O=S(=O)(Nc1ccc2c(c1)nc1n2CCN(Cc2ccccc2)C1)c1ccc(Cl)cc1	.	.	25.1µM
N#C/C(=C\c1ccc(-c2cc(Cl)ccc2Cl)o1)C(=O)Nc1ccccc1C(=O)O	/	.	.
Cc1ccc(O)c(C(=O)c2cnc3c(c2)CN(C)C(=O)N3)c1	.	.	.
O=C(Nc1ccc(OCc2cc(=O)n3c4c(sc3n2)CCCC4)cc1)c1ccc(F)cc1	/	.	.
O=C(/C=C/Nc1ccc(F)c(F)c1)c1ccc(Br)cc1	.	.	25µM
Cn1cc(CN(C(=O)Nc2ccccc2)C2CCCCC2)c2ccccc21	/	.	.
COc1ccc(-c2cc(=O)oc3cc(OCC(C)=O)ccc23)cc1	.	.	.
COc1ccccc1C(=O)Nc1sc2c(c1C(=O)NCc1ccco1)CCCC2	.	.	7.94µM
O=C(CCC(=O)N(CC(=O)NC1CCCCC1)Cc1ccc(F)cc1)Nc1nccs1	.	/	/
COc1cccc(NC(=S)/C(=C(\[O-])c2ccc(C)c([N+](=O)[O-])c2)[n+]2ccccc2)c1	.	.	25µM
CS(=O)(=O)Nc1ccc(Cc2noc(-c3ccc4[nH]cc(CCN)c4c3)n2)cc1	/	.	31.6µM
Cc1ccc(/C=C(\C#N)C(=O)Nc2cccc(Cl)c2)o1	/	.	10µM
O=C(Cn1c2ccccc2c(=O)c2ccccc21)N/N=C/c1cc([N+](=O)[O-])ccc1N1CCCCC1	.	.	10µM
Cc1ccc(C(=O)c2cn(Cc3ccccc3)c3nc(C)ccc3c2=O)cc1	/	.	?
O=C(Oc1ccc(NC2=C(Cl)C(=O)c3ccccc3C2=O)cc1)c1ccc([N+](=O)[O-])cc1	.	.	13µM
Cc1cccc(NC(=O)CSc2nnc(-c3ccco3)c(-c3ccco3)n2)c1C	?	28µM	7.9µM
CCNc1ncc2nc(-c3ccccc3)c(=O)n(CCOC)c2n1	/	.	.
Fc1ccc(Nc2nc(-c3ccoc3)nc3ccccc23)cc1	/	.	25µM
SMILES	NS1 inh	Cruzain Triton	Cruzain noTriton
O=c1oc2ccc(Cl)cc2cc1-c1nnc(Nc2cccc(C(F)(F)F)c2)s1	.	.	5.01µM
COc1cccc(-n2c(SCc3ccc(F)cc3)nc3c([nH]c4ccccc43)c2=O)c1	/	.	10µM
COC(=O)C/C=C/[C@@H](C)[C@H](NC(=O)OCC(Cl)(Cl)Cl)c1ccc2ccccc2c1	/	.	.
O=C(CSc1nc2c(sc3ccccc32)c(=O)n1CCc1ccccc1)NCc1ccco1	.	.	5.01µM
CCOC(=O)c1c(-c2ccc(C)cc2)csc1NC1=NS(=O)(=O)c2ccccc21	.	.	7.9µM
O=S(=O)(O)c1cc(S(=O)(=O)O)c2c(N=Nc3cccc4ccccc34)c(O)ccc2c1	.	.	.
Cc1cc(N)c2ccccc2[n+]1CCCCCCCCCCCCCC[n+]1c(C)cc(N)c2ccccc21	.	13µM	20µM
CCN(CCO)c1ncnc2c1sc1nc(C(C)C)c3c(c12)CC(C)(C)OC3	.	.	?
CC1=NN2C(=N)/C(=C\c3ccc(SCc4ccccc4)o3)C(=O)N=C2S1	.	.	7.9µM
CN[C@@H]1[C@H](O[C@@H]2O[C@H](C)[C@@](O)(CO)[C@H]2O[C@H]2[C@H](O)[C@H](O)[C@H](N=C(N)N)[C@@H](O)[C@@H]2N=C(N)N)O[C@@H](CO)[C@H](O)[C@H]1O	/	.	.
CCOC(=O)c1c(NC(=O)c2cc(=O)c3cc(C)ccc3o2)sc2c1CCCC2	/	.	.
CCOc1ccc(OCC)c(NS(=O)(=O)c2c(C)[nH]c(=O)[nH]c2=O)c1	/	.	.
O=C(NC1CCCC1)O[C@@H]1C(=O)c2cc(Br)ccc2O[C@H]1c1ccc2c(c1)OCO2	/	.	.
N#C/C(=C\c1ccc(-c2ccccc2C(=O)O)o1)c1nc2ccccc2[nH]1	.	.	.
COc1ccc(NC(=O)[C@@H]2[C@@H]3C(=O)N(C4CCCCC4)C(=O)[C@@H]3C3c4ccccc4C=CN32)cc1 (stereo not given in full)	?	.	15.8µM
CCOc1ccc(Nc2nc(N)c(C(=O)c3ccccc3Cl)s2)cc1	/	.	?
O=C(CSc1ncc2c(n1)-c1ccccc1N(Cc1ccccc1)S2(=O)=O)Nc1ccccc1	/	.	.
c1ccc(-n2cnnc2SCc2nc3ccccc3s2)cc1	.	.	10µM
Cc1ccc(Cc2nnc3n(-c4ccccc4)nc(C(=O)c4ccccc4)n3c2=O)cc1	.	.	25µM
O=C(C1=NN(c2ccccc2)C2C(=O)N(c3cccc(Cl)c3)C(=O)C12)c1ccccc1 (stereo not given)	.	.	?
COCCCNC(=O)c1cc2c(=O)n3cccc(C)c3nc2n(C(C)C)c1=N	.	25.1µM	?
O=C(NNC(=O)c1ccncc1)c1ccncc1	.	.	.
Cc1cc(-c2csc(N)n2)c(C)n1CCC(C)C	.	.	25µM
COc1ccc(/C=C/C(=O)Nc2sc(Cc3ccccc3)c(C)c2C(N)=O)cc1	.	.	15.8µM
O=[N+]([O-])c1ccc(-c2[se]c3ccccc3c2I)cc1	/	.	.
SMILES	NS1 inh	Cruzain Triton	Cruzain noTriton
O=C(c1ccc2c(c1)N(Cc1ccc(F)cc1)C(=O)c1ccccc1S2(=O)=O)N1CCCCCC1	/	.	.
CCN(CC)c1ccc(/C=c2/sc3nnc(-c4ccccc4C)n3c2=O)cc1	.	.	?
COc1ccc(NS(=O)(=O)c2cccc(C(=O)N/N=C(\C)c3ccc(-n4ccnc4)cc3)c2)cc1	.	.	.
CCn1c(SCc2nc3ccccc3s2)nnc1-c1ccccc1	.	.	.
CCc1cc2cc3c(cc2nc1SCC(=O)Nc1c[nH]c(=O)[nH]c1=O)OCO3	.	/	/
COc1ccc(C2/C=C\CN(C(=O)C3CCCC3)[C@H](Cc3ccccc3)C(=O)N2Cc2ccc(F)cc2)cc1 (stereo not given in full)	.	/	/
Fc1ccc(-c2nc(Nc3ccc(F)c(Cl)c3)nc3c2COc2ccccc2-3)cc1	/	.	.
COc1ccc(CNC(=O)C(=O)NCC(c2cccnc2)N2CCN(c3ccccc3)CC2)cc1 (stereo not given)	/	.	.
O=C(Nc1ccc(O)c(-c2nc3ccccc3o2)c1)c1ccc(Br)cc1	/	.	.
COc1ccc(NC(=O)CSc2nc3ccccc3cc2Cc2ccccc2)cc1	.	.	?
COc1ccc(/C=C/c2nnc(NC(=O)CSc3ccc(Cl)cc3)s2)cc1	.	.	10µM
O=c1c(CCc2ccccc2)nc2cnc(N3CCNCC3)nc2n1Cc1ccc(F)cc1	/	.	.
COc1ccc(-n2cc(-c3ccccc3)c3c(NC4CCCC4)ncnc32)cc1	/	.	.
Cc1ccc(-c2cc(C(=O)N(Cc3ccccc3)Cc3ccco3)no2)cc1F	/	.	.
C=CCOC(=O)N[C@H](C[N+](=O)[O-])c1ccccc1	/	.	.
CNC1CCC(c2ccc(Cl)c(Cl)c2)c2ccccc21 (stereo not given)	/	.	.
CCS(=O)(=O)Nc1cc(-c2cn3ccc(C)cc3n2)ccc1C	/	.	.

High-throughput results: PubChem, National Center for Advancing Translational Sciences (NCATS)
